Data as given in the supplement of paper PMC10849652.
About 7,900 targets were measured; listed, in parts, are those with a hit and a random draw of the rest. About 0.6% of all pairs of compound and target were hits.

compound: NC1(c2ccc(-c3nc4ccn5c(=O)[nH]nc5c4cc3-c3ccccc3)cc2)CCC1; test: log2 fold change, soluble protein after heating vs DMSO (PISA); higher = thermal stabilisation; K562 cells, 10 uM, 30 min; active = over 0.2 and 3.5 SD of the protein, either way, in both replicates (recomputed)
Outline: (§1)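 K562 cells at 2×10^6 cells/mL were given 10 μM compound for 30 min. Aliquots then went through 3 min of heating across 48°C-58°C, were pooled, and were extracted in PBS with 0.5% NP-40 at 4°C, and the supernatant after 21,000xg for 90 min was quantified by TMTpro 16plex LC-MS/MS with channel sums equalised. Thermal stability relative to control samples, from duplicates, is given as log2 fold change.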

UniProt Q00059, sequence (Q00059 whole entry, looked up): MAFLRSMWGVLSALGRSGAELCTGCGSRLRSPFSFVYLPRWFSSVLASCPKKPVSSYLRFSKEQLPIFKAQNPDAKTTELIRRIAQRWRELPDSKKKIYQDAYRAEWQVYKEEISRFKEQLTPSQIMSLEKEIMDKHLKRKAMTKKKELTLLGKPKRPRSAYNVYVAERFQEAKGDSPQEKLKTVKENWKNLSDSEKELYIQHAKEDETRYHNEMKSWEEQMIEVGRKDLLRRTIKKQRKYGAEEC
UniProt Q92544, sequence (Q92544 whole entry, looked up): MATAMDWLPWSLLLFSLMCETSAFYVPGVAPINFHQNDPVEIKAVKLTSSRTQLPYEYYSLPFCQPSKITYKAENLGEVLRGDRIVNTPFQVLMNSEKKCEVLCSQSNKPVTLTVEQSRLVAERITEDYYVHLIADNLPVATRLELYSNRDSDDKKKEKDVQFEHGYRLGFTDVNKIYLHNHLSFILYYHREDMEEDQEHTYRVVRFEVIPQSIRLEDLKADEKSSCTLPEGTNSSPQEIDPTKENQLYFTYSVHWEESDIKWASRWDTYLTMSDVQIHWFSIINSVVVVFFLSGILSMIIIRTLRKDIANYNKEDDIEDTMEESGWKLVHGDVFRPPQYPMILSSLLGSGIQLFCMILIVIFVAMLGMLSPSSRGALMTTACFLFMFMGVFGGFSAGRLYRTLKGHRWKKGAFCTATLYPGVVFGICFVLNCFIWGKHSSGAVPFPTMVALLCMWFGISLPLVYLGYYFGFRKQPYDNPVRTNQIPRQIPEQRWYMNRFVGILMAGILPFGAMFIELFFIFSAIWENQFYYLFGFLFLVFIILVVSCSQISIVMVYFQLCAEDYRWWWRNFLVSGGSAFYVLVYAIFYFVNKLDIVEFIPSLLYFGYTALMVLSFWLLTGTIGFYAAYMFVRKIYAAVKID
UniProt Q5JUR7, sequence (Q5JUR7 whole entry, looked up): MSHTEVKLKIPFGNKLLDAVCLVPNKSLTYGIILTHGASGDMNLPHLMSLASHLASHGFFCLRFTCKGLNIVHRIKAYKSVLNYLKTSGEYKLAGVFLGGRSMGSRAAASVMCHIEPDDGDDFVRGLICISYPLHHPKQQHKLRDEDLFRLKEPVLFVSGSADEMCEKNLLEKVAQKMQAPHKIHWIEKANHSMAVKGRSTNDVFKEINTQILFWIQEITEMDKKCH
UniProt P08047, sequence (P08047 whole entry, looked up): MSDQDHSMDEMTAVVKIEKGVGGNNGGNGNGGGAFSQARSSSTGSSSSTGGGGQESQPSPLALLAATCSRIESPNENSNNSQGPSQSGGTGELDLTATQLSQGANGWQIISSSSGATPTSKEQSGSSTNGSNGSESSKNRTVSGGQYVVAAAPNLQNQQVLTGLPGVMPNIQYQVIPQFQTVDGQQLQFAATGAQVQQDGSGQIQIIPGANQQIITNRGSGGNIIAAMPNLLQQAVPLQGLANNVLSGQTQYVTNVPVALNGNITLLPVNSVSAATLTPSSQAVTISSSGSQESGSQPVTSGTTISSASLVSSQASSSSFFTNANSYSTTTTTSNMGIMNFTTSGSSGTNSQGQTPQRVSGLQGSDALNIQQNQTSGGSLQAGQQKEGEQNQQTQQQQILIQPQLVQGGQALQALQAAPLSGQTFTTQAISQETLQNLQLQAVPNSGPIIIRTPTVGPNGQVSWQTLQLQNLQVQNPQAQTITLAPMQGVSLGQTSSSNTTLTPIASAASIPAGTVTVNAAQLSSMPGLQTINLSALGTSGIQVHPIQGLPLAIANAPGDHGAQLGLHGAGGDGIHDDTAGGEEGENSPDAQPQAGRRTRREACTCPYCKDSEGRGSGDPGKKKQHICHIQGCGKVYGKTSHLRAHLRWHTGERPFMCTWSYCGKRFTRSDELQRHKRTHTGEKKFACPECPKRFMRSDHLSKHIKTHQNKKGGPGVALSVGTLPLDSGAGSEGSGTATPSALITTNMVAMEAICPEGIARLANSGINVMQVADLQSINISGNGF
UniProt Q9BYN0, sequence (Q9BYN0 whole entry, looked up): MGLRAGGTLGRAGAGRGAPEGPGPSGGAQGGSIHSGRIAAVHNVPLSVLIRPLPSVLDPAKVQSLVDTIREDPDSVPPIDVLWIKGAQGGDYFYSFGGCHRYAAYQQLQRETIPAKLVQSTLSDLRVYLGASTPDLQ
UniProt O95359, sequence (O95359 whole entry, looked up): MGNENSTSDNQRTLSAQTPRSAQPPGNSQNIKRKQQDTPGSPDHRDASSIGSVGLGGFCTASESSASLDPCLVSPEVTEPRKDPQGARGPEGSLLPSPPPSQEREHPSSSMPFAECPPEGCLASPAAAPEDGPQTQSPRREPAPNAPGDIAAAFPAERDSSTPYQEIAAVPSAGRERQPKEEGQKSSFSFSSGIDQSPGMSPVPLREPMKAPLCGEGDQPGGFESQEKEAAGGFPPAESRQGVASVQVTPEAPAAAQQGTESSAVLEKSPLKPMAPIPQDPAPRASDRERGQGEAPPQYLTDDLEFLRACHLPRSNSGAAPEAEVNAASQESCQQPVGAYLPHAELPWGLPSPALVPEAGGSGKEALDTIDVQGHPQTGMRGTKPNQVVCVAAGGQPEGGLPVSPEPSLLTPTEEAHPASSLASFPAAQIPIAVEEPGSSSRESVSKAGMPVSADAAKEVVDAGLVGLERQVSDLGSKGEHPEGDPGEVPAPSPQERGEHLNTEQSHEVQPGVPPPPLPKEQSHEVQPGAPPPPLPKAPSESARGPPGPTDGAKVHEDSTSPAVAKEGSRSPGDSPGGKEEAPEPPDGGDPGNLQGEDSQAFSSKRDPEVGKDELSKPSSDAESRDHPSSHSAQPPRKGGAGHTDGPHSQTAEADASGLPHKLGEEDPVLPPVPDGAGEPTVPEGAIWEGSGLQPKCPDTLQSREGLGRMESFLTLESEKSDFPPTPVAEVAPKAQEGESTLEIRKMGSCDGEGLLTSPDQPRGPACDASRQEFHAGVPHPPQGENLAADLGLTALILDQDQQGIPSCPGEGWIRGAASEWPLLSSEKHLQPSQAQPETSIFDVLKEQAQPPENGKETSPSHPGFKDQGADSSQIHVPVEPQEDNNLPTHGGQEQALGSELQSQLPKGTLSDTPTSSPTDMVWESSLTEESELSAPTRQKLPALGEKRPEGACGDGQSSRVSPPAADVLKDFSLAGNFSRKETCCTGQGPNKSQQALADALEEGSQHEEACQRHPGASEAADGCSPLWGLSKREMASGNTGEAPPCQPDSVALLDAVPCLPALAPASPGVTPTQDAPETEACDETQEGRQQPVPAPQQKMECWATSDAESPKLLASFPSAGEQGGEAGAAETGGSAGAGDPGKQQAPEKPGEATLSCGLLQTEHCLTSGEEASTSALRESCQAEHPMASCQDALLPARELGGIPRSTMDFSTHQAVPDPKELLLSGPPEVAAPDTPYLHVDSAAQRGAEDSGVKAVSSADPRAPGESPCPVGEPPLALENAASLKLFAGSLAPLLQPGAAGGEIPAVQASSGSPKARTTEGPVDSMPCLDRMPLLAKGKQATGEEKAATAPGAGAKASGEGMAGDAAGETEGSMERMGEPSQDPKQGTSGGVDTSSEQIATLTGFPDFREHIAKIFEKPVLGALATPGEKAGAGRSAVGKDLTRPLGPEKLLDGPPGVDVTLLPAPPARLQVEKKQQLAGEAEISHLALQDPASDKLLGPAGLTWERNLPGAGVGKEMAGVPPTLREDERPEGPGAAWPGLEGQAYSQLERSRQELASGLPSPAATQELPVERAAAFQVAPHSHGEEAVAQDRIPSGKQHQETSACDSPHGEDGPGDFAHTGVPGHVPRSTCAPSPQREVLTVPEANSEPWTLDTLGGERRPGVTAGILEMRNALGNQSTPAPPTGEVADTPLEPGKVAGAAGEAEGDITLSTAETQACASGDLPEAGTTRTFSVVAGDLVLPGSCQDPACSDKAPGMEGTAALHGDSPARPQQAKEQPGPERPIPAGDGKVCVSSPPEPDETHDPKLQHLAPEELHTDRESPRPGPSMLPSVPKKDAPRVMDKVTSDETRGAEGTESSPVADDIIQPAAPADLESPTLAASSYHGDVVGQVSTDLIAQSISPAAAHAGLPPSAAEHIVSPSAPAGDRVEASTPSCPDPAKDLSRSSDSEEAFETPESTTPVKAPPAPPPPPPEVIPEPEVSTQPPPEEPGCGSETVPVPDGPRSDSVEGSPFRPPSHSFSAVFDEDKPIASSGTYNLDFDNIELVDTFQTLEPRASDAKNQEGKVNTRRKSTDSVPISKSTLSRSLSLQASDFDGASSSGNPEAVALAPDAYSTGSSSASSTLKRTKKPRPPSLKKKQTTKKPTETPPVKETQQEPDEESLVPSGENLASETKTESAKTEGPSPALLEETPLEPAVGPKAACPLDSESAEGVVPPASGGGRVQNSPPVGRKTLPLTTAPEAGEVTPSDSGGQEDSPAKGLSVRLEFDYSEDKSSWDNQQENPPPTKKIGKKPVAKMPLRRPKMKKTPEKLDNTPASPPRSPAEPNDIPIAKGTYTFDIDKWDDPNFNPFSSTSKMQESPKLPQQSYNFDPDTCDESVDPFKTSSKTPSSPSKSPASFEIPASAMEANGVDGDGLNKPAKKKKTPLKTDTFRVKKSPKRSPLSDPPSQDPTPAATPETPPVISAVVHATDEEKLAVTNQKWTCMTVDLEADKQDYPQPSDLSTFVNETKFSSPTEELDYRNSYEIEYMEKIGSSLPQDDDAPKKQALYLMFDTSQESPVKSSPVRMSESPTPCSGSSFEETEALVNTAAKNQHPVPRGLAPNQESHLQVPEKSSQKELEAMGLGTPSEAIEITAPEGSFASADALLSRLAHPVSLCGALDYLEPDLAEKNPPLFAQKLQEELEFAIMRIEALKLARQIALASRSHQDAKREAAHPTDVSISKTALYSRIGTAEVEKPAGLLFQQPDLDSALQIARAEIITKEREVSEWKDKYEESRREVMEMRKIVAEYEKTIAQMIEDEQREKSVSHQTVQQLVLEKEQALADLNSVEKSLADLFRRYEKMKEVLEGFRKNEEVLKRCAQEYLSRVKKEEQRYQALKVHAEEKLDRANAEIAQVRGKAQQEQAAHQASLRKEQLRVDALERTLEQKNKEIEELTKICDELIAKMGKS

| Target | log2 fold change |
| --- | --- |
| TEX30 (UniProt Q5JUR7) | -0.097 (inactive) |
| TFAM (UniProt Q00059) | 0.085 (inactive) |
| SLC39A11 (UniProt Q8N1S5) | -0.085 (inactive) |
| TM9SF4 (UniProt Q92544) | -0.061 (inactive) |
| SLC25A38 (UniProt Q96DW6) | -0.21 (inactive) |
| SSBP4 (UniProt Q9BWG4) | -0.024 (inactive) |
| TAOK3 (UniProt Q9H2K8) | -0.048 (inactive) |
| SRI (UniProt P30626) | -0.04 (inactive) |
| SNX15 (UniProt Q9NRS6) | -0.048 (inactive) |
| SRXN1 (UniProt Q9BYN0) | -0.024 (inactive) |
| STX7 (UniProt O15400) | -0.072 (inactive) |
| SMARCA4 (UniProt P51532) | 0.048 (inactive) |
| TACC2 (UniProt O95359) | -0.052 (inactive) |
| SOAT1 (UniProt P35610) | -0.171 (inactive) |
| SP1 (UniProt P08047) | 0.1 (inactive) |

compound: NCC(=O)Nc1ccc(-n2nc(C(F)(F)F)cc2-c2ccc3c(ccc4ccccc43)c2)cc1; test: as above
Outline: as §1

| Target | log2 fold change |
| --- | --- |
| SYNE2 isoform 2 (UniProt Q8WXH0) | -0.134 (inactive) |
| SPAG9 (UniProt O60271) | -0.055 (inactive) |
| SMC5 (UniProt Q8IY18) | -0.051 (inactive) |
| SLC38A7 (UniProt Q9NVC3) | 0.197 (inactive) |
| SLC30A10 (UniProt Q6XR72) | 0.133 (inactive) |
| TK1 (UniProt K7ERV3) | 0.022 (inactive) |
| SMCHD1 (UniProt A6NHR9) | -0.423 (inactive) |
| SLC44A2 isoform 2 (UniProt Q8IWA5) | 0.05 (inactive) |
| SYNE1 (UniProt Q8NF91) | 0.04 (inactive) |
| TENT5C (UniProt Q5VWP2) | -0.32 (inactive) |
| SRCAP (UniProt Q6ZRS2) | -0.041 (inactive) |
| TBC1D20 isoform 3 (UniProt Q96BZ9) | -0.08 (inactive) |
| STK11IP (UniProt Q8N1F8) | 0.086 (inactive) |
| SMAD2 (UniProt Q15796) | -0.039 (inactive) |
| STXBP2 isoform 3 (UniProt Q15833) | -0.051 (inactive) |
| SPIRE1 (UniProt Q08AE8) | -0.04 (inactive) |
| TGFBR1 isoform 2 (UniProt P36897) | 0.002 (inactive) |
| STK38L (UniProt Q9Y2H1) | 0.078 (inactive) |

| Target | log2 fold change |
| --- | --- |
| STARD3 (UniProt Q14849) | -0.073 (inactive) |
| SRC isoform 2 (UniProt P12931) | -0.088 (inactive) |
| SRSF6 (UniProt Q13247) | 0.032 (inactive) |
| TEX30 (UniProt Q5JUR7) | -0.1 (inactive) |
| TFAM (UniProt Q00059) | 0.011 (inactive) |
| SLC39A11 (UniProt Q8N1S5) | 0.024 (inactive) |
| TM9SF4 (UniProt Q92544) | 0.032 (inactive) |
| SLC25A38 (UniProt Q96DW6) | 0.06 (inactive) |
| TAOK3 (UniProt Q9H2K8) | 0 (inactive) |
| SRI (UniProt P30626) | 0 (inactive) |
| SNX15 (UniProt Q9NRS6) | -0.133 (inactive) |
| SRXN1 (UniProt Q9BYN0) | -0.021 (inactive) |
| STX7 (UniProt O15400) | 0.011 (inactive) |
| SMARCA4 (UniProt P51532) | -0.201 (inactive) |
| TATDN2 (UniProt Q93075) | -0.126 (inactive) |
| TACC2 (UniProt O95359) | -0.187 (inactive) |
| SOAT1 (UniProt P35610) | -0.045 (inactive) |
| SP1 (UniProt P08047) | -0.001 (inactive) |
